This note sets out measurements from PubChem BioAssay (NCI).

What all share (assay): NCI-60 one-dose screen, 48 h (100 = growth as untreated, 0 = no growth, -100 = all killed)
Test [1] deals with HCT-15 colon.
Test [2] has as its system HT29 colon.
Test [3] has as its system SNB-75 CNS.
The test system of test [4] is SNB-19 CNS.
Test [5] has as its system U251 CNS.
In test [6] the test system is PC-3 prostate.
For test [7], the system named is SK-MEL-5 melanoma.
Test [8] deals with UACC-62 melanoma.
The test system of test [9] is LOX IMVI melanoma.
Test [10] relates to SK-MEL-28 melanoma.

This is part of a sample that, as a whole, favours compounds with a hit. Of some 83,000 tested, about 20% had one in any assay.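 Activity criterion: percent growth below 10, measured after cells in 96-well plates were exposed to a single compound concentration for 48 hours.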 A number with no mark means an inactive call. Calls of active or inactive are those of the source.

As to `Nc1nc(-c2ccccc2)c(N=Nc2ccc(Cl)cc2Cl)s1`, the growth in [1] (10 µM unless noted) was -86% (active); in test [2] (10 µM unless noted), -60.4% (active); in [3] (10 µM unless noted) it was -36.5% (active); in test [4] (10 µM unless noted) it was -18.1% (active); in test [5] (10 µM unless noted), -10.7% (active); in test [6] (10 µM unless noted) it was -1.78% (active). Further, the growth is -99.2% (active) in [7] (10 µM unless noted), -49.5% (active) in test [8] (10 µM unless noted) and -99.5% (active) in [9] (10 µM unless noted).

Regarding `COc1cc2cc(C(=O)N3C[C@@H](CCl)c4c3cc(OC(=O)N(CCC(=O)N3CCN(C)CC3)[C@H]3CCSSC3)c3ccccc43)[nH]c2c(OC)c1OC`, the growth was -52.1% (active) in test [1] (10 µM unless noted); -49.4% (active) in [2] (10 µM unless noted); -68.7% (active) in [3] (10 µM unless noted); -7.02% (active) in test [4] (10 µM unless noted); -68% (active) in test [5] (10 µM unless noted); -4.51% (active) in test [6] (10 µM unless noted). The growth in [7] (10 µM unless noted) is -86.3% (active); in test [8] (10 µM unless noted), -91.8% (active); in [9] (10 µM unless noted) it was -99.5% (active).

On to `COc1ccc2c(c1)C(Sc1ccc(Cl)cc1)c1c(nc(N)c(C#N)c1N)O2` (stereo not given), for which the growth was 58.9% in test [1] (10 µM unless noted); 75.2% in [2] (10 µM unless noted); 36.9% in test [3] (10 µM unless noted); 65.1% in [4] (10 µM unless noted); 51.9% in test [5] (10 µM unless noted); 20% in [6] (10 µM unless noted). Further, the growth was 36.5% in test [7] (10 µM unless noted), 64.3% in test [8] (10 µM unless noted) and -2.6% (active) in test [9] (10 µM unless noted).

Take `CC/C(=C(/c1ccc(O)cc1)c1ccc(OCCN(C)C(=O)COCCOCCNC(=O)c2ccc3c(c2)CN([C@@H]2CCC(=O)NC2=O)C3=O)cc1)c1ccccc1`: the growth in test [1] (1 µM) is 105%; in test [1] (10 µM) it was 106%; in test [2] (1 µM), 96.6%; in test [2] (10 µM), 86%; in test [3] (1 µM) it was 54.5%; in [3] (10 µM), 34.7%. In addition, the growth in test [4] (1 µM) was 85.5%; in test [4] (10 µM), 75.5%; in [5] (1 µM) it was 98.3%; in test [5] (10 µM), 90.8%; in test [6] (1 µM), 49.6%; in test [6] (10 µM), 39.3%. Moreover, the growth in [7] (1 µM) was 95.2%; in [7] (10 µM), 84.1%; in test [8] (1 µM) it was 93.1%; in [8] (10 µM), 91.6%; in test [9] (1 µM) it was 98%; in test [9] (10 µM), 97.2%. For the same compound, the growth in [10] (1 µM) was 101%; in test [10] (10 µM), 97.5%.

Turning to `Cc1cc(=O)oc2cc(OCC(O)CNN3C(=O)c4cccc5c(N6CCN(C)CC6)ccc(c45)C3=O)ccc12` (stereo not given), the growth in test [1] (10 µM unless noted) was 91%; in test [2] (10 µM unless noted), 89.6%; in test [3] (10 µM unless noted) it was 82.4%; in test [4] (10 µM unless noted) it was 96.2%; in [5] (10 µM unless noted) it was 103%; in test [6] (10 µM unless noted), 105%. Moreover, the growth in [7] (10 µM unless noted) is 102%; in [8] (10 µM unless noted), 79.2%; in test [9] (10 µM unless noted) it was 71%.

For the compound `Cc1ccc(S(=O)(=O)Nc2ccc(-c3ccc4c(c3)NC(=O)/C4=C\c3ccc[nH]3)cc2)cc1`, the growth is 68.7% in test [1] (10 µM unless noted); 78.5% in [2] (10 µM unless noted); 96.1% in test [3] (10 µM unless noted); 95.1% in [4] (10 µM unless noted); 77.3% in [5] (10 µM unless noted); 80.1% in test [6] (10 µM unless noted). Moreover, the growth was 99.1% in test [7] (10 µM unless noted), 89.8% in test [8] (10 µM unless noted) and 91.7% in test [9] (10 µM unless noted).

In the case of `CC/C(=C(/c1ccc(O)cc1)c1ccc(OCCN(C)C(=O)CCOCCNC(=O)Cc2ccc3c(c2)CN([C@@H]2CCC(=O)NC2=O)C3=O)cc1)c1ccccc1`, the growth in test [1] (1 µM) was 108%; in test [1] (10 µM), 100%; in test [2] (1 µM) it was 103%; in [2] (10 µM), 91.3%; in test [3] (1 µM) it was 57%; in [3] (10 µM), 27.8%. The growth in [4] (1 µM) is 75.9%; in test [4] (10 µM) it was 62.1%; in test [6] (1 µM) it was 42.7%; in test [6] (10 µM) it was 27.4%; in [7] (1 µM), 97%; in test [7] (10 µM), 71.5%. For the same compound, the growth was 96.9% in test [8] (1 µM); 85.5% in test [8] (10 µM); 99.2% in test [9] (1 µM); 93.6% in test [9] (10 µM); 101% in test [10] (1 µM); 80.2% in test [10] (10 µM).

Consider `CC1=C(C)C(=O)C(N2CCSCC2)=CC1=O`, for which the growth in test [1] (10 µM unless noted) is 104%; in test [2] (10 µM unless noted) it was 103%; in test [3] (10 µM unless noted) it was 80.8%; in test [4] (10 µM unless noted) it was 87.2%; in test [5] (10 µM unless noted), 96.9%; in test [6] (10 µM unless noted) it was 89.7%. For the same compound, the growth in [7] (10 µM unless noted) was 96.7%; in [8] (10 µM unless noted) it was 93.3%; in [9] (10 µM unless noted), 83.8%; in test [10] (10 µM unless noted) it was 107%.

Take `Cc1ccc2c(c1)nc(-c1ccccc1)n2CC(=O)N=Nc1c(O)[nH]c2ccc(Cl)cc12`: the growth in test [1] (10 µM unless noted) is -45.7% (active); in test [2] (10 µM unless noted) it was -62.7% (active); in test [3] (10 µM unless noted), -83% (active); in test [4] (10 µM unless noted), -62.3% (active); in test [5] (10 µM unless noted), -77.7% (active); in test [6] (10 µM unless noted), -51.2% (active). In addition, the growth was -62.6% (active) in test [7] (10 µM unless noted), -63.5% (active) in test [8] (10 µM unless noted) and -70.1% (active) in test [9] (10 µM unless noted).

As for `O=C(c1ccc(O)cc1)C1[C@H](c2ccccc2Br)[C@@H](c2ccccc2)NC12C(=O)Nc1ccccc12` (stereo not given in full), the growth is 34.7% in test [1] (10 µM unless noted); -7.42% (active) in test [2] (10 µM unless noted); 36.8% in test [3] (10 µM unless noted); 58.5% in test [4] (10 µM unless noted); 7.5% (active) in test [5] (10 µM unless noted); 18.2% in [6] (10 µM unless noted). The growth was 28.1% in test [7] (10 µM unless noted), 31.9% in test [8] (10 µM unless noted), 5.24% (active) in test [9] (10 µM unless noted) and 59.3% in test [10] (10 µM unless noted).

On to `CN(C)c1nc(NCCNS(=O)(=O)c2ccc(C(=O)/C=C/c3ccccc3)cc2)nc(N2CCOCC2)n1`, for which the growth was -45.3% (active) in test [1] (10 µM unless noted); 3.67% (active) in test [2] (10 µM unless noted); 73.2% in [3] (10 µM unless noted); 77% in test [4] (10 µM unless noted); 44% in [5] (10 µM unless noted); 59.6% in test [6] (10 µM unless noted). In addition, the growth in [7] (10 µM unless noted) was 83.5%; in [8] (10 µM unless noted), 72.8%; in test [9] (10 µM unless noted) it was -63.1% (active).

Turning to `CCCn1c(NC(=O)c2cccc(C(N)=O)c2)nc2cc(CN3CCCCC3)ccc21`, the growth in test [1] (10 µM unless noted) is 77.9%; in test [2] (10 µM unless noted), 87.1%; in test [3] (10 µM unless noted), 133%; in test [4] (10 µM unless noted), 113%; in test [5] (10 µM unless noted), 116%; in test [6] (10 µM unless noted), 77%. Moreover, the growth is 88% in test [7] (10 µM unless noted), 113% in test [8] (10 µM unless noted) and 96.5% in [9] (10 µM unless noted).
